The nature of assay [1]: qHTS assay to identify small molecule agonists of the sonic hedgehog signaling (Shh) pathway (AID 1259368).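 Note: NIH/3T3-derived 3T3Gli1-Luc cells carrying a stable Gli1-driven firefly luciferase reporter; series mostly up to about 92 µM; nearly all actives have a fitted effect of over 15% in size.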 Summed up:
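Luminescent signal was taken as a measure of Gli1-controlled luciferase expression in stably transfected NIH/3T3-derived cells that had been treated for 24 hr with compounds delivered in DMSO.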
A general note: qHTS replaces the single test concentration by a dilution series.

Assay [2] is described as follows: qHTS assay to identify small molecule antagonists of the sonic hedgehog signaling (Shh) pathway (AID 1259369). Note: nearly all actives have a fitted effect of over 45% in size. The essentials: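 Screening used 3T3Gli1-Luc cells at 2,000 per well, compounds delivered in DMSO, and conditioned medium as agonist stimulus; plates incubated 24hr at 37 C and 5% CO2 before a 30min luciferase step.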
The nature of assay [3]: qHTS assay to identify small molecule agonists of the androgen receptor (AR) signaling pathway in the presence of an antagonist - cell viability counter screen (AID 1259379; active = well fitted curve in the direction sought with a large enough effect in the repeat runs; an effect the other way counts as inactive or inconclusive;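 note: MDA-kb2 human breast cancer cells carrying an MMTV luciferase reporter; series mostly up to about 92 µM; nearly all actives have a fitted effect of over 25% in size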). Summed up: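 In MDA-kb2 cells (human breast carcinoma, MMTV-luciferase), compounds at 15 concentrations plus 3.0uM nilutamide; 16 hr, 37C, 0% CO2; CellTiter-Fluor fluorescence read for viability.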
The nature of assay [4]: qHTS assay to identify small molecule antagonists of the estrogen receptor beta (ER-beta) signaling pathway - cell viability counter screen (AID 1259382; active = well fitted curve in the direction sought with a large enough effect in the repeat runs; an effect the other way counts as inactive or inconclusive;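 note: HEK293T cells carrying ER-beta-UAS-bla reporter stimulated with estradiol; series mostly up to about 92 µM; nearly all actives have a fitted effect of over 55% in size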). The essentials: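 Tox21 10K library tested in qHTS format on ER-beta-bla HEK293T cells stimulated with 1nM E2; 16 hr treatment at 37C. Same-well CellTiter-Glo luminescence served as the cell viability measure.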
In assay [5] the target is Estrogen receptor (Homo sapiens) (UniProt P03372). Briefly: qHTS assay to identify small molecule agonists of the estrogen receptor alpha (ER-alpha) signaling pathway in the presence of an antagonist (AID 1259383). Note: top concentration of the series differs between compounds; nearly all actives have a fitted effect of over 15% in size. The essentials: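 In VM7Luc4E2 cells, 4,000 per well, compounds at 15 concentrations were co-incubated 22hr at 37C with 10.0nM final ICI-182,780. Luminescence from the stably transfected 4×ERE-luciferase reporter was recorded 30min after ONE-Glo addition.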

The target in assay [6] is Progesterone receptor (Homo sapiens) (UniProt P06401). Briefly: qHTS assay to identify small molecule agonists of the progesterone receptor (PR) signaling pathway (AID 1346784). Note: nearly all actives have a fitted effect of over 30% in size. Summed up: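 PR-UAS-bla HEK 293T cells (beta-lactamase reporter under UAS) in 2% charcoal-stripped FBS, dosed with 23 nL compound after 6 hr, incubated 16hr at 37C. LiveBLAzer B/G FRET substrate added, fluorescence read after 2 hours.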

The target is the same in assay [7]. The experiment in a line: qHTS assay to identify small molecule antagonists of the progesterone receptor (PR) signaling pathway (AID 1346795; active = well fitted inhibition curve with a large enough effect in the signal ratio in the repeat runs, not every such curve was filed as active; the % refers to the signal ratio; note: potency is the fitted concentration of half-maximal effect). Summed up: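 PR-UAS-bla HEK293T cells with beta-lactamase reporter under UAS control, in 2% charcoal-stripped FBS, treated with compounds plus 1 nM promegestone (R5020, final) for 16 hr at 37C. Read-out: FRET beta-lactamase substrate fluorescence after 2 hr at room temperature.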

Assay [8] can be described thus: qHTS assay to identify small molecule antagonists of the progesterone receptor (PR) signaling pathway - cell viability counter screen (AID 1346798; active = well fitted curve in the direction sought with a large enough effect in the repeat runs; an effect the other way counts as inactive or inconclusive; note: series mostly up to about 92 µM; nearly all actives have a fitted effect of over 50% in size). Summed up:
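PR-UAS-bla HEK293T cells, 3,000/well in 2% charcoal-stripped FBS medium, dosed with compounds plus R5020 agonist and incubated 16 h at 37C. Viability then measured in the same wells by CellTiter-Glo luminescence after 30 min at RT.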

Assay [9] in a line: qHTS assay to identify small molecule agonists of the progesterone receptor (PR) signaling pathway - cell viability counter screen (AID 1346799). Note: nearly all actives have a fitted effect of over 45% in size. The essentials:
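Counter screen in the PR-UAS-bla HEK293T wells (2% charcoal-stripped FBS, 16 h compound exposure at 37 C) after the bla read. CellTiter-Glo added, 30 min at room temperature, luminescence read as cell viability.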

Assay [10] can be described thus: qHTS assay to identify small molecule antagonists of the TGF-beta/Smad signaling pathway - cell viability counter screen (AID 1346824; active = well fitted curve in the direction sought with a large enough effect in the repeat runs; an effect the other way counts as inactive or inconclusive; note: nearly all actives have a fitted effect of over 50% in size). Summed up: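 Cytotoxicity counter-screen run in the same wells as the beta-lactamase Smad reporter read: CellTiter-Glo luminescence after 30 min at room temperature. HEK 293T SBE-bla cells had 5 hr compound exposure at 37 C with TGF-beta1 (0.25 ng/mL stock).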

Assay [11] in a line: qHTS assay to identify small molecule agonists of the TGF-beta/Smad signaling pathway - cell viability counter screen (AID 1346829; active = well fitted curve in the direction sought with a large enough effect in the repeat runs; an effect the other way counts as inactive or inconclusive; note: top concentration of the series differs between compounds; nearly all actives have a fitted effect of over 45% in size). The essentials:
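Luminescence from CellTiter-Glo, read after a 30 min room-temperature incubation, gives cell viability of SBE-bla HEK 293T cells treated 5 hr with compounds at 37 C.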

Assay [12] can be described thus: qHTS assay to identify small molecule agonists of the TGF-beta/Smad signaling pathway (AID 1346859; active = well fitted activation curve with a large enough effect in the signal ratio in the repeat runs, not every such curve was filed as active; the % refers to the signal ratio; note: series mostly up to about 77 µM). Summed up:
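SBE-bla HEK293T cells plated overnight, then compound exposure for 5 h at 37 C. Beta-lactamase reporter read with LiveBLAzer B/G FRET substrate after 2 h at room temperature, fluorescence at 405 nm excitation, 460/530 nm emission.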

The target of assay [13] is Thyrotropin-releasing hormone receptor (Homo sapiens) (UniProt P34981). The experiment in a line: qHTS assay to identify small molecule antagonists of the thyrotropin-releasing hormone receptor (TRHR) signaling pathway (AID 1346877; active = well fitted inhibition curve with a large enough effect in the repeat runs, not every such curve was filed as active; note: series mostly up to about 51 µM). Summed up: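 In this cell-based calcium flux format, HEK293 cells expressing TRHR received test compound for 5 min before the agonist TRH (1 nM final). Dye loading lasted 2 h at 37 °C.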

The target of assay [14] is Estrogen receptor beta (Homo sapiens) (UniProt Q92731). The experiment in a line: qHTS assay to identify small molecule agonists of the estrogen receptor beta (ER-beta) signaling pathway (AID 1259377; active = well fitted activation curve with a large enough effect in the signal ratio in the repeat runs, not every such curve was filed as active; the % refers to the signal ratio). Summed up: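 ER-beta-UAS-bla HEK293T cells in medium with 2% charcoal-stripped FBS were exposed to compounds for 16 h at 37C. Beta-lactamase reporter activity was read as fluorescence after 2 h with LiveBLAzer B/G FRET substrate at room temperature.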

For assay [15] the target is unchanged. Briefly: qHTS assay to identify small molecule antagonists of the estrogen receptor beta (ER-beta) signaling pathway (AID 1259378; active = well fitted inhibition curve with a large enough effect in the signal ratio in the repeat runs, not every such curve was filed as active; the % refers to the signal ratio). The essentials:
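Antagonist mode: compounds added to beta-lactamase reporter HEK293T ER-beta-UAS cells stimulated with E2 (1nM final), 16 hr at 37C. LiveBLAzer B/G FRET substrate, 2 hours room temperature, fluorescence read-out.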

In assay [16] the target is Androgen receptor (Homo sapiens) (UniProt P10275). Briefly: qHTS assay to identify small molecule agonists of the androgen receptor (AR) signaling pathway in the presence of an antagonist (AID 1259381). Note: nearly all actives have a fitted effect of over 15% in size. The essentials:
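Here, 15-concentration compound series were pin-transferred onto MDA-kb2 MMTV-luciferase cells already dosed with nilutamide (3.0uM final). After 16hr at 37C, ONE-Glo was added and luminescence read 30min later at room temperature.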

Assay [17] in a line: qHTS assay to identify small molecule agonists or antagonists of the thyroid stimulating hormone receptor (TSHR) signaling pathway - wild type cell line counter screen (AID 1259384). Summed up:
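Counter screen in untransfected Hek293: compounds (15-point titration, triplicate) plus phosphodiesterase inhibitor Ro20-1724 added after 18 h plating; 30 min RT. Intracellular cAMP via competitive d2/cryptate immunoassay, 1 h incubation.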

Assay [18] concerns the target Thyrotropin receptor (Homo sapiens) (UniProt P16473). Briefly: qHTS assay to identify small molecule antagonists of the thyroid stimulating hormone receptor (TSHR) signaling pathway (AID 1259385). Note: nearly all actives have a fitted effect of over 20% in size. The essentials:
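Antagonist mode: compound-treated TSHR-expressing HEK293 cells were stimulated with 1.5 ng/mL TSH (final) in presence of Ro20-1724 for 30 min at RT. HTRF cAMP detection after 1 h; each compound tested at 15 concentrations, triplicate.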

Assay [19] can be described thus: qHTS assay to identify small molecule agonists of the estrogen receptor alpha (ER-alpha) signaling pathway in the presence of an antagonist - cell viability counter screen (AID 1259386; active = well fitted curve in the direction sought with a large enough effect in the repeat runs; an effect the other way counts as inactive or inconclusive;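 note: series mostly up to about 92 µM; cells exposed to compounds for 22 h at 37 °C before the viability read; nearly all actives have a fitted effect of over 30% in size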). The essentials: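 Fluorescent CellTiter-Fluor viability signal from VM7Luc4E2 cells, with the reagent added during the final hour of a 22hr compound exposure at 37C in the presence of 10.0nM ICI-182,780.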

A short description of assay [20]: qHTS assay to identify small molecule agonists of the estrogen receptor beta (ER-beta) signaling pathway - cell viability counter screen (AID 1259380; active = well fitted curve in the direction sought with a large enough effect in the repeat runs; an effect the other way counts as inactive or inconclusive; note: nearly all actives have a fitted effect of over 30% in size). The essentials: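 Viability of ER-beta-UAS-bla HEK293T cells was determined by CellTiter-Glo luminescence following 16 hr treatment with test compounds at 37C.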

Records with an inconclusive call do not appear. Active and inactive are the calls of the source. Unless noted, calls come from the whole dose curve.

Six compounds from PubChem BioAssay (Tox21) can be followed below.

Thyrotropin-releasing hormone receptor (Homo sapiens), sequence (P34981 whole entry, looked up): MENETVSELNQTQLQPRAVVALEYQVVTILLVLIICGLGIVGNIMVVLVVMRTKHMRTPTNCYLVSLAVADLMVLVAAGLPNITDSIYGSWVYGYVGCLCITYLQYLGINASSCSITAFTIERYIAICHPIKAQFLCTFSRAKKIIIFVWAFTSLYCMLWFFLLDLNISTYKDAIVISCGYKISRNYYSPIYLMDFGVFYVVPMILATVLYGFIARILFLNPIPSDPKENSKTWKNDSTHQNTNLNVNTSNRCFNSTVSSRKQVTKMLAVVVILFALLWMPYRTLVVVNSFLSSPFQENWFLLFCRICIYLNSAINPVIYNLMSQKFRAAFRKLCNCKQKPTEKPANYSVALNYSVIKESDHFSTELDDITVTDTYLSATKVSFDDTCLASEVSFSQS
Progesterone receptor (Homo sapiens), sequence (P06401 whole entry, looked up): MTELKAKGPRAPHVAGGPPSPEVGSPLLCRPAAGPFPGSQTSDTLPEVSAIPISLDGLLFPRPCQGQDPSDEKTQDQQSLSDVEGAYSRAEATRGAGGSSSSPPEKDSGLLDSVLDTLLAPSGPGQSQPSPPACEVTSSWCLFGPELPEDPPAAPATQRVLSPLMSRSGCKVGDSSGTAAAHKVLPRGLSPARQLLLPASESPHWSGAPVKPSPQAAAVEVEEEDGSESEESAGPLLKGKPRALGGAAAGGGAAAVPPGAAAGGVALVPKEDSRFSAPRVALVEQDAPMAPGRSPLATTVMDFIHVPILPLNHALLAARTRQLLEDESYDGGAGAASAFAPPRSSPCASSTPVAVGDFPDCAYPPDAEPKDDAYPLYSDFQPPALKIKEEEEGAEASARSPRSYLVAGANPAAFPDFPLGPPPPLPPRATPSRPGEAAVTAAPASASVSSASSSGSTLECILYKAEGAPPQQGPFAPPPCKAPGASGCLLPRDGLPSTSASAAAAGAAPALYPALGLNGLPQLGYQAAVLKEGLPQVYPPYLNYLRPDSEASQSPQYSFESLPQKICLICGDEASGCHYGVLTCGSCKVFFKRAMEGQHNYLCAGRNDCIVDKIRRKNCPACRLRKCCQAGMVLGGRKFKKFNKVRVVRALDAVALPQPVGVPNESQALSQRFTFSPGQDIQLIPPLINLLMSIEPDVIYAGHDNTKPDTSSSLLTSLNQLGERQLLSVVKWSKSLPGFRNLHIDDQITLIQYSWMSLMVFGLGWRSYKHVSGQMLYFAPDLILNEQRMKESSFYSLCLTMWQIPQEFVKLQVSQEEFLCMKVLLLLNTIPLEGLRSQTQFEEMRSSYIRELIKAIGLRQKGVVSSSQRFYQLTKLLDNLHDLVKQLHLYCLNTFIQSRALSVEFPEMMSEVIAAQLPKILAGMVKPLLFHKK
Thyrotropin receptor (Homo sapiens), sequence (P16473 whole entry, looked up): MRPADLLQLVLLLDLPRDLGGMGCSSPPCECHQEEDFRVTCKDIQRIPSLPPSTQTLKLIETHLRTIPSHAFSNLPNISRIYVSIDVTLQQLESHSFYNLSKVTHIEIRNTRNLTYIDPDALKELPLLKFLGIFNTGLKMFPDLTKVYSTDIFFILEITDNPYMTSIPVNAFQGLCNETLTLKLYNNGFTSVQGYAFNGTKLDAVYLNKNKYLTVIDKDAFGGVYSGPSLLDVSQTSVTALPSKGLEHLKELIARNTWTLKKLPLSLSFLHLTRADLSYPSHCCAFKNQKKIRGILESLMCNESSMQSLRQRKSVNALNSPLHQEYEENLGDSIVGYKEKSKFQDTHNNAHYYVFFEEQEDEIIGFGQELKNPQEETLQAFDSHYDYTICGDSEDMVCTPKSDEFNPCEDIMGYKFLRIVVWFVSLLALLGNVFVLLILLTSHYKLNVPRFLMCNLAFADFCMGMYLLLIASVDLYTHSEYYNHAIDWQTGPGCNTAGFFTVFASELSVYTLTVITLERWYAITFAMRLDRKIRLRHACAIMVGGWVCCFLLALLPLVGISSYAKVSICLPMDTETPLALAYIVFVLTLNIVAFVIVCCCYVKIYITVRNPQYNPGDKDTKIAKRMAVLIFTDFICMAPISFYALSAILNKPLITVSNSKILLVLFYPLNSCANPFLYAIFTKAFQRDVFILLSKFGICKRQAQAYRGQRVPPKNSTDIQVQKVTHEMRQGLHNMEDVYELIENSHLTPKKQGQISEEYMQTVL
Estrogen receptor (Homo sapiens), sequence (P03372 whole entry, looked up): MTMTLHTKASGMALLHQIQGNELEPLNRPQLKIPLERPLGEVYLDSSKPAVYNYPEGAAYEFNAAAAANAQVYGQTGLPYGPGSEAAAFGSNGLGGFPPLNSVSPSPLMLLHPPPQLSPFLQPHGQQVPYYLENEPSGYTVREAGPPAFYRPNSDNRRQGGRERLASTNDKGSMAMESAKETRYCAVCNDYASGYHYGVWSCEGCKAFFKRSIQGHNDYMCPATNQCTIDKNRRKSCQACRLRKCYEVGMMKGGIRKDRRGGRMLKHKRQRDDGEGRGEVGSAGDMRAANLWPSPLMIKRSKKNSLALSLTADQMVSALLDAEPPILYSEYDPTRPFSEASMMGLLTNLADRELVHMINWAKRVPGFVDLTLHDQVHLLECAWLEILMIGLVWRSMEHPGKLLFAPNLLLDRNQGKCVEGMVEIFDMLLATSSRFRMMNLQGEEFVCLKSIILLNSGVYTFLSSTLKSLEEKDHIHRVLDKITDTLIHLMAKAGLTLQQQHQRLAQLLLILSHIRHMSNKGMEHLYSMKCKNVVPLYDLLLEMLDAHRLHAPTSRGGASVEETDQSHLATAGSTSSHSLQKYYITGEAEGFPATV
Estrogen receptor beta (Homo sapiens), sequence (Q92731 whole entry, looked up): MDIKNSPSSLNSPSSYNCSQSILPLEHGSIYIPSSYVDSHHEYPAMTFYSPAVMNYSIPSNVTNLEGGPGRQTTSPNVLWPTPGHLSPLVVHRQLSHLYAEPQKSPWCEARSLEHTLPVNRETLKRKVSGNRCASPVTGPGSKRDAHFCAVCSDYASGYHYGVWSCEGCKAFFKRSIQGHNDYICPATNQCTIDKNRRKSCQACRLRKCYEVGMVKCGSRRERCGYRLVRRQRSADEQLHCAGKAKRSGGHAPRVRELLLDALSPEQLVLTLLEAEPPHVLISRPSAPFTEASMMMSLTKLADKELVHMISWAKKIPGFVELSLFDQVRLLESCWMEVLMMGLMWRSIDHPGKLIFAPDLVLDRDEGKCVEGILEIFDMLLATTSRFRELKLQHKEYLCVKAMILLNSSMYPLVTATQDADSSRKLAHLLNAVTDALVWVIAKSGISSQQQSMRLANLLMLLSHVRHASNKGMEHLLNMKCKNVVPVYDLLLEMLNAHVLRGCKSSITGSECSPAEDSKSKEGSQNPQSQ
Androgen receptor (Homo sapiens), sequence (P10275 whole entry, looked up): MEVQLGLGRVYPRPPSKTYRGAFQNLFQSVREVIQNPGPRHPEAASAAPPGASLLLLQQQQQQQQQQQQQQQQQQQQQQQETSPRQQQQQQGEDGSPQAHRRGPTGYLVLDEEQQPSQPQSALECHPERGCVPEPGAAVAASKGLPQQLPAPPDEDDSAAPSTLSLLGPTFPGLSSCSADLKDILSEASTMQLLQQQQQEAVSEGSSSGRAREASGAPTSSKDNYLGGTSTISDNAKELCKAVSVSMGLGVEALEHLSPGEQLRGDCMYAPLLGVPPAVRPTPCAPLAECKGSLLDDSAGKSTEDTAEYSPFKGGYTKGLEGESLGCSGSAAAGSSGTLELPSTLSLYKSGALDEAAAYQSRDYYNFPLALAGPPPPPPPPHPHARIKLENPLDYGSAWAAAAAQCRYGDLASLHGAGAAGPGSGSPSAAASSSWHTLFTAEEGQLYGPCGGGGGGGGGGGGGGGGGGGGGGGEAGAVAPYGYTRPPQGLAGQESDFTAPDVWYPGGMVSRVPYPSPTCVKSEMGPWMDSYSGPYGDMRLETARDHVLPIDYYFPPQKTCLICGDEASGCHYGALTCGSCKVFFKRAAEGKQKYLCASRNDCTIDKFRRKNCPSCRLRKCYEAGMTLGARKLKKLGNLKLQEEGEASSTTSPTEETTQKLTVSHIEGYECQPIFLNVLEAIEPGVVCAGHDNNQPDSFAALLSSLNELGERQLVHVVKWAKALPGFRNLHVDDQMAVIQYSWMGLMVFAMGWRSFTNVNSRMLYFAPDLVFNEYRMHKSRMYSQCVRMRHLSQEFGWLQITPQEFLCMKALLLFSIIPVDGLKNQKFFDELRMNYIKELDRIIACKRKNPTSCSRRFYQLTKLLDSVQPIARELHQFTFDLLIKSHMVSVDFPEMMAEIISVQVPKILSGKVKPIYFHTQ

As for `CCC1(C)CC(=O)NC1=O` (stereo not given), the Potency entry in assay [1], in [2], in assay [3], in assay [4], in [5] and in [6] was “inactive” each time. For the same compound, the Potency entry in assay [7], in assay [8] and in assay [9] was “inactive” each time. For the same compound, the compound was called inactive in assay [10], in assay [11], in assay [12] and in assay [13].

Turning to `CCC(C(=O)OCCN(CC)CC)c1ccccc1` (stereo not given), the Potency entry in [1], in assay [14], in assay [15], in assay [3], in [16] and in [4] was “inactive” throughout. Besides, the Potency entry in [5], in [18], in assay [19], in [6], in [7] and in [9] was “inactive” in each case. Besides, the compound was called inactive in assay [17], in [10], in assay [11], in assay [12] and in assay [13].

As for `Cc1ccc(S(=O)(=O)NC2CCCCC2)cc1`, the Potency result in assay [1], in [14], in assay [15], in assay [3], in assay [20] and in assay [4] was “inactive” each time. Besides, the Potency result in [5], in [18] and in [6] was “inactive” each time. Besides, the result in [17], in assay [10], in assay [11], in assay [12] and in assay [13] was inactive. Also, the Potency in [7] is 27.1 µM (active).

On to `Oc1cc(O)c(Cl)cc1Cl`, for which the Potency result in [1], in assay [14], in [15], in assay [3], in assay [20] and in assay [4] was “inactive” throughout. Also, the Potency entry in [5], in assay [18], in assay [19], in [6] and in assay [8] was “inactive” in each case. The compound was called inactive in [17], in assay [10], in assay [11] and in assay [12]. Besides, in assay [7], the Potency was 49.7 µM (active).

Turning to `CC1=CC(O)CC(C)(C)C1` (stereo not given), the Potency entry in [1], in assay [2], in assay [3], in [4], in [5] and in assay [18] was “inactive” in each case. Also, the Potency result in [19], in assay [6], in assay [8] and in assay [9] was “inactive” throughout. In addition, the compound was classed as inactive in [17], in assay [11] and in [12].

Take `CCOC(=O)/C=C/C(=O)O`: the Potency result in assay [1], in [2], in assay [3], in assay [16], in assay [4] and in [5] was “inactive” throughout. For the same compound, the Potency entry in [18], in [19], in assay [6], in [7] and in [9] was “inactive” throughout. The outcome in assay [17], in assay [10], in assay [11], in assay [12] and in assay [13] was inactive.
